Compounds without any hit were thinned out: in the full panel of roughly 83,000, 20% have a hit.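 Compound tested at a single concentration for 48 hours in 96-well plates; a percent growth value below 10 was scored as active.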 The source made the active and inactive calls.
Test system: A498 renal
Assay: NCI-60 one-dose screen, 48 h (100 = growth as untreated, 0 = no growth, -100 = all killed)
Details: 10 µM unless noted

Structure (SMILES)	growth
CCS(=O)(=O)Nc1cccc(Nc2c3cccc(C)c3nc3c(C)cccc23)c1OC	-1.15% (active)
Cc1nn(-c2ccccc2)c2nc3c(nc12)C1=NCCN1C(c1ccc(Cl)cc1)N3 (centres undefined)	85.6% (inactive)
O=C(Nc1cccc(C2=NCCN2)c1)c1ccc(N=Nc2ccc(C(=O)Nc3cccc(C4=NCCN4)c3)cc2)cc1	66.3% (inactive)
COC(=O)[C@@H](Cc1c[nH]c2ccccc12)NC(=O)/C=C/c1ccccc1	-9.95% (active)
CCOC(=O)C(CCCCC(NC(C)=O)(C(=O)OCC)C(=O)OCC)(NC(C)=O)C(=O)OCC	115% (inactive)
COc1ccc(-c2cc(-c3cc4ccccc4oc3=O)n(-c3ccccc3)n2)cc1	91.3% (inactive)
CC(C)N(C(=S)SSC(=S)N(C(C)C)C(C)C)C(C)C	97.8% (inactive)
CCOC(OCC)c1cnc2nc(NC(C)=O)[nH]c(=O)c2n1	73% (inactive)
CC(C)(C)c1cc(C[P+](c2ccccc2)(c2ccccc2)c2ccccc2)cc(C(C)(C)C)c1O	-17.1% (active)
N#Cc1ccc(-c2ccc(-c3cccs3)o2)cc1F	95.9% (inactive)
CCN(C(=O)CCl)C(C)(C)C(SSSC(c1ccc(Cl)cc1)C(C)(C)N(CC)C(=O)CCl)c1ccc(Cl)cc1 (centres undefined)	98.8% (inactive)
N=C(N)c1ccc(-c2ccc(-c3ccco3)o2)cc1F	11.6% (inactive)
COc1ccc(/C=C/c2nc(NCCCN(C)C)c3ccccc3n2)cc1	93.6% (inactive)
COc1cc2c(cc1OC)-c1cc(OC)c(OC)cc1C(CN(C)C)C2 (centres undefined)	52.6% [100 µM] (inactive)
CCCCCCCCN=C(NCCCCCCCC)SCc1cccc2ccccc12	-80.4% (active)
N=C(N)c1ccc(-c2ccc(-c3cccs3)s2)cc1F	-92.7% (active)
COc1ccc2nc(-c3ccc(-c4noc(-c5ccc(Cl)cc5)n4)cc3)[nH]c2c1	90.7% (inactive)
Cc1cccc2nc3ccccc3c(Nc3ccc(NS(C)(=O)=O)cc3)c12	45.3% (inactive)
CC(C)CCSc1nc(Nc2ccccc2)c(C#N)c(-c2ccc(F)cc2)n1	40% (inactive)
COc1cc(OC)cc(-c2ccc(-c3ccc(C(=N)N)s3)s2)c1	-80.9% (active)

Structure (SMILES)	growth
COc1ccc(-c2ccc(-c3ccc(C(=N)N)s3)s2)cc1	-73.9% (active)
C#CCO[C@H]1CC[C@H](OCC#C)[C@@H]2[C@H]1[C@H]1C[C@@H]3[C@@]4(C)CCC[C@@](C)(C(=O)OC)[C@@H]4CC[C@@]23C=C1C(C)C	108% (inactive)
COC(=O)[C@H](Cc1cn(C)cn1)NC(=O)[C@H](CC(C)C)NC(=O)Nc1cc(C(F)(F)F)cc(C(F)(F)F)c1	-93.8% [100 µM] (active)
O=C1CCCN1C1CCN2CCCc3cccc1c32 (centres undefined)	99.2% (inactive)
O=C(CCCN1CCC(O)(c2ccc(Br)cc2)CC1)c1ccc(F)cc1	82.2% (inactive)
COc1ccc(/C=N/NC(N)=S)c(OC)n1	99.1% (inactive)
CCN1C(=O)N(CC)C2C1N=C(SC)N2/N=C/C=C/c1ccccc1OC (centres undefined)	15.1% (inactive)
C/C(=N\Nc1ccc([N+](=O)[O-])cn1)c1ccc(N)cc1	82.4% (inactive)
N/C(=N\O)c1ncc(-c2ccc(C(F)(F)F)cc2)c(NC2CCCCCC2)n1	-90.1% [100 µM] (active)
O=[N+]([O-])c1ccc(Sc2nc(Cl)nc(NC3CCCC3)n2)cc1	-94.2% [100 µM] (active)
Cc1cc2nc(CN)[nH]c2cc1C	98.7% (inactive)
ClC1=NC(Cl)C(Cl)=N/C1=N\c1ncn[nH]1 (centres undefined)	121% (inactive)
COc1ccc(CNc2c3ccccc3nc3ccccc23)cc1F	-6.26% (active)
CCOC(=O)C1C(=O)C=C(c2ccccc2)CC1c1sc(N(C)Cc2ccccc2)nc1Cl (centres undefined)	107% (inactive)
CCOC(=O)c1cc(C(=O)OCC)c(C)nc1C	110% (inactive)
O=C1OCC2=C1C(c1ccccc1)c1cc3c(cc1N2CCO)CCC3 (centres undefined)	-21.5% (active)
O=C(CC(=O)c1ccccc1F)Nc1ccc([N+](=O)[O-])cc1	109% (inactive)
Cc1cc(Nc2c3ccccc3nc3ccccc23)ccc1NS(C)(=O)=O	24.2% (inactive)
COC(=O)CSc1ccc(Cl)cc1	79.9% (inactive)
